Experiments:
Settings in all cases: concentration: 1 μM, replicates: in singlicate; n = 1
PAK6 = tested on: PAK6
PAK7 = tested on: PAK7
PCTK1 = tested on: T1, PCTK1
T1 construct: gene CDK16

PCTK2 = tested on: T2, PCTK2
T2 construct: gene CDK17

PCTK3 = tested on: T3, PCTK3
T3 construct: gene CDK18

PDGFRA = tested on: PDGFRA
PDGFRB = tested on: PDGFRB
PDPK1 = tested on: PDPK1
PFTAIRE2 = tested on: PFTAIRE2
PFTK1 = tested on: T4, PFTK1
T4 construct: gene CDK14
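Further: KINOMEscan kinase panel screen.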

SMILES	%Inh (PAK6) [%]	%Inh (PAK7) [%]	%Inh (PCTK1) [%]	%Inh (PCTK2) [%]	%Inh (PCTK3) [%]	%Inh (PDGFRA) [%]	%Inh (PDGFRB) [%]	%Inh (PDPK1) [%]	%Inh (PFTAIRE2) [%]	%Inh (PFTK1) [%]
Cc1ccc(NC(=O)Nc2cc(C(C)(C)C)nn2-c2ccccc2)cc1 [GSK1014915]	0	0	6	0	27	36	98.9	0	10	9
Cc1c(Cn2ccn3c(=O)cc(N4CCOCC4)nc23)cccc1C(F)(F)F [GSK2289044]	4	27	2	0	8	0	21	17	17	13
CN(C)CCN(C)C(=O)c1cc(-c2ccncc2)c(-c2ccc(Cl)c(O)c2)o1.Cl.Cl [SB-710397]	0	0	4	0	0	0	22	0	0	0
COc1ccccc1-c1ccc2c(NC(=O)C3CC3)n[nH]c2n1 [SB-711239]	54	4	1	0	27	0	0	13	9	2
O=c1cc(N2CCOCC2)nc2n(Cc3cccc(Cl)c3Cl)ccn12 [GSK2286295]	0	22	6	15	13	0	37	0	23	2
CCCc1ccc(S(=O)(=O)NC2CCN(c3ccnc(Nc4ccc(F)cc4)n3)C2)cc1 (centres unmarked) [GSK1379715]	0	0	0	0	19	0	16	82	0	1
COc1cc(Nc2nccc(N3CCC(NC(=O)Nc4cc(C)ccc4C)C3)n2)cc(OC)c1OC (centres unmarked) [GSK1379762]	0	0	9	24	33	8	42	11	24	21
Cc1cccc(-c2cc(Nc3ccncc3)c3ccccc3n2)n1 [GSK223675]	0	0	13	7	0	2	23	0	27	16
COc1cccc(NC(=O)NC2CCN(c3ccnc(Nc4ccc(F)cc4)n3)C2)c1 (centres unmarked) [GSK1379721]	0	10	1	14	19	9	42	0	28	0
COc1ccccc1CNC(=O)c1cc(C(=O)c2ccccc2C)c[nH]1 [GSK364507]	0	0	4	0	27	0	52	0	0	22
Cc1c(O)cccc1Nc1ccnc2ccc(C(F)(F)F)cc12.Cl [GW466413]	0	0	0	0	0	0	5	0	0	0
COc1cc2ncn(-c3cc(OCC4CCCO4)c(C(N)=O)s3)c2cc1OC (centres unmarked) [GSK204607]	0	12	0	0	0	0	32	0	1	24
Cc1cccc(-c2nc(Nc3ccncc3)c3ccccc3n2)n1 [GW855857]	3	0	0	10	0	0	3	24	0	0
Fc1cc(Cl)ccc1Nc1ccnc2cc(-c3ccc(CN4CCCCC4)o3)ccc12 [GW560116]	0	16	0	0	27	65	94.8	100	0	18
Cc1cccc(-c2nc(C)cc(Nc3ccncc3)n2)n1 [GSK257997]	0	0	9	0	15	0	11	0	14	24
CS(=O)(=O)c1ccc(-c2nc3n(c2-c2ccncc2)CCC3)cc1 [SKF-105942]	99.2	0	11	0	0	0	4	0	12	37
Cn1ccc2ncnc(Oc3cccc(C(=O)Nc4ccccc4)c3)c21	0	0	0	2	0	12	39	0	0	7
Cn1ccc2ncnc(Oc3ccc(Nc4nc5ccccc5[nH]4)cc3)c21	9	0	0	0	12	8	0	19	7	0

SMILES	%Inh (PAK6) [%]	%Inh (PAK7) [%]	%Inh (PCTK1) [%]	%Inh (PCTK2) [%]	%Inh (PCTK3) [%]	%Inh (PDGFRA) [%]	%Inh (PDGFRB) [%]	%Inh (PDPK1) [%]	%Inh (PFTAIRE2) [%]	%Inh (PFTK1) [%]
CS(=O)(=O)c1ccc(-c2c(-c3ncn[nH]3)sc(N3CCOCC3)c2C#N)cc1	12	0	0	3	14	6	20	0	0	13
Cl.c1ccc(-c2n[nH]cc2-c2ccnc(-c3ccc(CN4CCOCC4)cc3)c2)nc1 [GW776245]	14	0	0	11	6	0	0	21	19	0
Cl.NC(=O)c1cccc(Nc2nccc(Nc3ccc(Oc4cccc(Cl)c4)c(Cl)c3)n2)c1 [GW659008]	0	5	0	7	9	0	68	0	4	8
O=C(Nc1n[nH]c2nc(-c3nccs3)c(Br)cc12)C1CC1 [SB-742251]	0	0	45	18	26	0	14	0	4	14
Cc1csc(-c2nc(Nc3ccncc3)c3ccccc3n2)n1 [GW869640]	0	8	20	0	12	36	0	0	21	5
O=C(Nc1ccc2c(c1)OCO2)NC1CCN(c2ccnc(Nc3ccc(F)cc3)n2)C1 (centres unmarked) [GSK1379724]	22	0	3	0	3	0	31	0	8	8
CCn1c(-c2cccnc2O)nc2cnccc21 [SB-736715]	0	3	0	0	0	0	0	0	11	0
COc1cccc(-c2cc(-c3c[nH]nc3-c3ccccn3)ccn2)c1 [GW680338]	3	9	0	0	8	0	8	0	10	1
Cl.Oc1ccc(-c2nc(-c3ccccc3)[nH]c2-c2ccncc2)cc1 [SB-428218]	0	0	4	0	20	0	13	0	0	21
O=C(O)COc1ncnc2cc(-c3ccc4[nH]ncc4c3)sc12	0	7	17	0	0	45	31	0	0	12
Cc1ccc(C(=O)Nc2ccc(Nc3ccnc4cc(-c5ccccn5)ccc34)cc2O)cc1.Cl [GW440146]	8	0	0	0	24	54	86	0	26	18
COc1cc2ncnc(Nc3ccc4nc(-c5ccccc5)[nH]c4c3)c2cc1OC.Cl [GW282450]	11	12	0	0	1	0	28	0	8	19
O=C(Nc1ccccc1)Nc1cccc(Oc2ccc3nccn3n2)c1	0	29	0	5	0	98.9	100	0	57	0
Cc1ccccc1-n1cnc2c(N)ncnc21 [SKF-97510]	12	0	0	0	0	0	0	6	0	0
Nc1ncnc2[nH]c(-c3ccccc3)nc12 [AH5015]	0	0	3	0	0	9	42	21	6	11
O=C(Nc1n[nH]c2cc(-c3cccc(F)c3F)ccc12)C1CC1 [SB-733894]	0	1	0	8	5	23	51	19	0	0
COc1ccc(Nc2nccc(NCCNC(=O)Nc3ccccc3F)n2)cc1 [GSK1379901]	0	0	4	0	0	0	70	0	3	26
